HCV inhibitor: blocks hepatitis C virus; Huh7.5.1 HCVcc-Cre infection, luciferase reporter, 44 h; Potency, µM (series often up to 41.8 µM), inactives show at the top dose activity change, negative = inhibition, actives largely listed as inhibitors; hit rate 3.4% among 340,000; AID 651820; active = well fitted inhibition curve with a large enough effect; inconclusive = small, poorly fitted or top-dose-only effect, or another doubt; inactive = no such curve, though single readings can be large or run the other way
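Compounds are dispensed onto cells plated 4 h earlier at 1,000 per well, with HCVcc-Cre virus (about 0.5 moi) added next. Following 44 h of culture, luminescent signal is measured for 15 sec after 15 min with substrate at room temperature.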
Vaccinia Venus: vaccinia inhibition (Venus reporter); Potency, µM (doses to about 36.5 µM), inactives show top-dose activity change, negative = inhibition, most hits filed as inhibitors; hit rate 0.46% among 330,000; Vaccinia virus Venus reporter expression, fluorescence; AID 720580; calls by dose curve; tested in A549 cells; note: nearly all actives have a fitted effect of over 30% in size
LASV entry inh: blocks Lassa virus binding to or entry into cells; Potency, µM (doses to about 37.9 µM), for inactives: at the top dose activity change, negative = inhibition, hits mostly inhibitors; AID 540256; hit rate 1.2% among 300,000; Lassa virus pseudotype entry inhibition, cell reporter; calls by dose curve; tested in HEK293 cells; note: nearly all actives have a fitted effect of over 50% in size
FMDV antiviral: blocks foot and mouth disease virus; FMDV antiviral cell-based qHTS; hit rate 1.2% among 410,000; Potency, µM (series often up to 57.9 µM), for inactives: at the highest dose activity change, negative = inhibition, hits mostly inhibitors; AID 1159524; calls by dose curve; tested in HEK293T cells; note: read-out not given here; nearly all actives have a fitted effect of over 45% in size
Vaccinia mCherry: inhibitors of vaccinia virus infection (mCherry reporter signal). Vaccinia virus mCherry reporter infection, fluorescence. Potency, µM (series often up to 36.5 µM), without a hit: at the top dose activity change, negative = inhibition, actives largely listed as inhibitors. hit rate 0.63% among 310,000; calls by dose curve; tested in A549 cells; note: nearly all actives have a fitted effect of over 35% in size
Marburg entry inh: blocks Marburg virus binding to or entry into cells; Marburg virus pseudotyped entry inhibition, cell reporter; Potency, µM (series often up to 37.8 µM), without a hit: top-dose activity change, negative = inhibition, most hits filed as inhibitors; hit rate 1.8% among 300,000; calls by dose curve; tested in HEK293 cells
* = called active by the depositor; [ ] = dose if it differs, or a comment. The list is not random: actives were taken first. Their share in the collection is about 5.3%. % is set by controls: 0 for no effect and ±100 for the full control effect; potency is the fitted concentration of half-maximal effect.

Results for CCC1CN(C(=O)N2CCC(C(=O)NCc3ccccc3F)CC2)c2ccccc2O1 (configuration not stated) ?
Vaccinia Venus: -1.2%; LASV entry inh: 12.4%[46.1 µM]; FMDV antiviral: -28.4%; Vaccinia mCherry: 2.2%

What do the screens show for `CCc1ccccc1NC(=O)CCc1c(C)nc2cc(-c3ccccc3)nn2c1C`?
Vaccinia Venus: 0.0%; LASV entry inh: 7.6%[46.1 µM]; FMDV antiviral: -26.3%; Vaccinia mCherry: -19.9%; Marburg entry inh: 1.8%[46.1 µM]

Results for CCN(c1ccccc1)S(=O)(=O)c1ccc(Cl)c(NC(=O)COC(=O)c2cccc(OC)c2O)c1 ?
HCV inhibitor: -23.6%; Vaccinia Venus: -6.6%; LASV entry inh: -4.0%; FMDV antiviral: -16.0%; Vaccinia mCherry: -17.8%; Marburg entry inh: -21.9%

Results for CC[n+]1c(/C=C(\C)SC)sc2ccccc21 ?
HCV inhibitor: inconclusive; Vaccinia Venus: -10.0%; LASV entry inh: inconclusive; Vaccinia mCherry: inconclusive; Marburg entry inh: -29.0%

What do the screens show for `Cc1ccc2oc(C(=O)N(Cc3cccc(F)c3)C3CCS(=O)(=O)C3)c(C)c2c1` (configuration not stated)?
Vaccinia Venus: -17.4%; LASV entry inh: -21.1%[46.1 µM]; FMDV antiviral: -19.6%; Vaccinia mCherry: -4.4%; Marburg entry inh: -29.8%[46.1 µM]

How did COc1cc(C(=O)N/N=C/c2ccc(OC(=O)c3cccc(C)c3)c(OC)c2)ccc1O do in these assays?
HCV inhibitor: -2.3%; FMDV antiviral: -13.1%

Results for CCN1CCN(S(=O)(=O)c2ccc(Cl)c(C(=O)N(C)CCOc3ccc(Cl)cc3)c2)CC1 ?
HCV inhibitor: inconclusive; Vaccinia Venus: inconclusive; LASV entry inh: inconclusive; FMDV antiviral: inconclusive; Vaccinia mCherry: -10.9%; Marburg entry inh: inconclusive

Results for CCN(CC)S(=O)(=O)c1ccc(NC(=O)c2ccc(OCC3CCCO3)cc2)cc1 (configuration not stated) ?
HCV inhibitor: 6.31µM*; FMDV antiviral: 28.2µM*

How did C[C@H](N)CN1CCc2ccc(Br)cc21 do in these assays?
HCV inhibitor: inconclusive; Vaccinia Venus: -19.2%; LASV entry inh: inconclusive; FMDV antiviral: -26.6%; Vaccinia mCherry: -11.5%; Marburg entry inh: 3.55µM*

Results for CNCC[C@H](Oc1cccc2ccccc12)c1cccs1 ?
HCV inhibitor: inconclusive; Vaccinia Venus: -24.1%; FMDV antiviral: -17.5%; Vaccinia mCherry: -2.3%

Results for Cc1ccc2c(c1)[nH]c1c(N3CCN(Cc4ccccc4)CC3)ncnc12 ?
HCV inhibitor: 3.16µM*; Vaccinia Venus: inconclusive; LASV entry inh: 20.6µM*; Vaccinia mCherry: inconclusive; Marburg entry inh: 16.4µM*

How did Cc1ccnc(NC(=O)Nc2cccc(F)c2)c1 do in these assays?
HCV inhibitor: -9.2%; LASV entry inh: 6.51µM*; FMDV antiviral: -34.3%; Marburg entry inh: inconclusive

How did Cc1ccc(Cn2c(CNC(=O)c3cccc(C)c3)nc3ccccc32)cc1 do in these assays?
Vaccinia Venus: -19.6%; LASV entry inh: -12.9%[46.1 µM]; FMDV antiviral: 10.8%; Vaccinia mCherry: -15.7%; Marburg entry inh: 2.1%[46.1 µM]

Results for CCn1c(=O)cc(SCC(=O)N2CCN(c3ccccn3)CC2)c2ccccc21 ?
HCV inhibitor: inconclusive; Vaccinia Venus: -14.0%; LASV entry inh: -1.1%; FMDV antiviral: 18.3%; Vaccinia mCherry: 9.4%; Marburg entry inh: inconclusive

What do the screens show for `O=C1c2cccnc2C(=O)N1c1nc(-c2ccccc2)cs1`?
Vaccinia Venus: -13.2%; Vaccinia mCherry: -24.2%

How did CC1(c2ccccc2)NC(=O)N(CC(=O)N2CCc3ccccc32)C1=O (configuration not stated) do in these assays?
Vaccinia Venus: -20.1%; FMDV antiviral: 4.6%; Vaccinia mCherry: -6.3%

How did CCN(c1ccccc1)S(=O)(=O)c1ccc(OC)c(NC(=O)Cc2ccccc2OC)c1 do in these assays?
HCV inhibitor: 10µM*; FMDV antiviral: -0.5%

What do the screens show for `COc1ccccc1N1CCN(S(=O)(=O)CCNC(=O)C23CC4CC(CC(C4)C2)C3)CC1`?
HCV inhibitor: inconclusive; FMDV antiviral: 14.1µM*

Results for CCN(C(=O)CSc1nc2n[nH]c(C)c2c(=N)n1-c1ccc(Cl)c(C)c1)c1cccc(C)c1 ?
HCV inhibitor: inconclusive; FMDV antiviral: -28.8%

What do the screens show for `CCCCNc1nc(-c2ccccc2)c(C(=O)OCC)cc1C#N`?
HCV inhibitor: inconclusive; Vaccinia Venus: -28.7%; LASV entry inh: 11.2µM*; FMDV antiviral: -14.6%; Marburg entry inh: inconclusive

How did O=C(c1ccc(F)c(F)c1)N1CCOc2ccc(CN3CCN(Cc4ccccn4)CC3)cc2C1 do in these assays?
Vaccinia Venus: -12.2%; FMDV antiviral: -2.5%; Vaccinia mCherry: -4.1%

How did NC(N)=NC(=O)c1nc(Cl)c(N2CCCCCC2)nc1N do in these assays?
HCV inhibitor: inconclusive; Vaccinia Venus: inconclusive; LASV entry inh: inconclusive; FMDV antiviral: -13.6%; Vaccinia mCherry: -19.6%; Marburg entry inh: 7.08µM*

What do the screens show for `CC(=O)OC1CCC2(C)C3CCC4(C)C(OC(C)=O)CCC4C3C(C)C2(O)C1` (configuration not stated)?
HCV inhibitor: 9.1%; Vaccinia Venus: -3.8%; LASV entry inh: 4.5%[46.1 µM]; FMDV antiviral: 14.2%; Vaccinia mCherry: inactive; Marburg entry inh: 7.3%[46.1 µM]

How did CN1CCN(C(=O)N2c3ccccc3C=Cc3ccccc32)CC1 do in these assays?
HCV inhibitor: -1.3%; Vaccinia Venus: -16.2%; LASV entry inh: inconclusive; FMDV antiviral: 22.4%; Vaccinia mCherry: -1.4%; Marburg entry inh: 10µM*

What do the screens show for `CC1CCCCC1NC(=S)Nc1ccc(SC(F)F)cc1` (configuration not stated)?
HCV inhibitor: 11.2µM*; Vaccinia Venus: inconclusive; LASV entry inh: inconclusive; FMDV antiviral: -9.1%; Marburg entry inh: -16.8%

What do the screens show for `CNC(=S)Nc1cc2oc3ccccc3c2cc1OC`?
HCV inhibitor: 11.2µM*; Vaccinia Venus: -27.8%; LASV entry inh: 9.5%[46.1 µM]; FMDV antiviral: 23.9%; Vaccinia mCherry: inconclusive; Marburg entry inh: 11.4%[46.1 µM]

How did O=C(CN1CCOCC1)NN=Cc1ccc([N+](=O)[O-])o1 do in these assays?
Vaccinia Venus: -7.3%; FMDV antiviral: -19.9%; Vaccinia mCherry: 3.0%

How did CC(C)(C)NC(=O)C(c1ccc(F)cc1)N(Cc1cccs1)C(=O)c1ccc(CN2CCOCC2)o1 (configuration not stated) do in these assays?
HCV inhibitor: 8.3%; Vaccinia Venus: -18.1%; LASV entry inh: 8.0%; FMDV antiviral: 9.0%; Vaccinia mCherry: -22.1%; Marburg entry inh: 2.82µM*

How did O=C(CCCn1c(=O)[nH]c2cc(Cl)ccc2c1=O)NCCCN1CCN(c2ccc(F)cc2)CC1 do in these assays?
HCV inhibitor: 7.94µM*; FMDV antiviral: inconclusive

Results for Cc1cc(C(=O)CSc2ccc(Cl)cc2)cc(C)c1OC(=S)N(C)C ?
HCV inhibitor: 10µM*; Vaccinia Venus: inconclusive; LASV entry inh: -7.8%; FMDV antiviral: 13.9%; Marburg entry inh: inconclusive

Results for COc1ccc(CC(=O)Nc2nc3ccccc3s2)cc1S(=O)(=O)N1CCOCC1 ?
HCV inhibitor: 11.2µM*; LASV entry inh: inconclusive; FMDV antiviral: inconclusive; Marburg entry inh: inconclusive
